In PubChem BioAssay AID1259336 (Sattelle Laboratory, UCL Respiratory, Division of Medicine, …, 2017) one finds log2 fold change growth data, which are given here for 38 compounds.

Unmarked numbers belong to inactive results. Active and inactive are the calls of the source. No stated cut-off is given here; in the data, active means log2 fold change growth below about -1.8; inactive means the rest.

The test is described as follows: C. elegans growth inhibition, whole organism, log2 fold change (AID 1259336).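 Further: growth scored by imaging after five days at 20 °C.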 To be noted: anthelmintic screen, active compounds read low.
In the case of `CC(C)=CCC/C(C)=C\CNCCNC1C2CC3CC(C2)CC1C3` (stereo not drawn), the log2 fold change growth is 0.423.
With `c1ccc(-c2cc(N3CCCCC3)c3ccccc3n2)nc1` the figure was -1.36; with `COc1cc(N[C@@H](C)CCCN)c2ncccc2c1`, -0.0147; with `O=C1Nc2ccc(Br)cc2[C@@]12NCCc1c2[nH]c2ccccc12`, -0.19.
As for `COc1cccc2c(C)nc(N=C(N)N)nc12`, the log2 fold change growth is 0.0276.
As for `CN1CCC(c2cc(-c3ccncc3)c(-c3ccc(F)cc3)[nH]2)CC1`, the log2 fold change growth is -0.12.
As to `Nc1nccc2ccc(Oc3ccncc3)cc12`, the log2 fold change growth is 0.145.
For the compound `Cn1c(=O)c2c(S(C)(=O)=O)snc2n(C)c1=O`, the log2 fold change growth was 0.155.
For the compound `COc1ccc(-c2nc(-c3cccc(NC(=O)Cc4ccc(F)cc4)c3)no2)cc1OC`, the log2 fold change growth was -0.107.
Consider `O=C([C@@H](c1ccc(Cl)cc1)c1cccnc1)N1CCN(c2ccc(C(F)(F)F)cc2)CC1`, for which the log2 fold change growth was -0.994.
With `c1ccc(Oc2ccc(-c3cc(N4CCOCC4)n[nH]3)cc2)cc1` the figure was 0.348.
With `CC[C@H](Sc1nc2ccccc2o1)C(=O)Nc1nnc(C)s1` the figure was 0.272; with `Cc1[nH]n2c(=O)c3c(nc2c1-c1ccc(F)cc1)CCCC3`, -0.19; with `Cc1cc(Nc2ccc(C(F)(F)F)cc2)n2ccnc2n1`, 0.0805.
Under `CCCCN(CCCC)c1c(C#N)cc(S(=O)(=O)Nc2ccccc2)cc1C#N` stands -0.631; under `O[C@@H](c1cc(C(F)(F)F)nc2c(C(F)(F)F)cccc12)[C@H]1CCCCN1`, -0.189.
Take `COc1cc2ncnc(NC3CCN(Cc4ccccc4)CC3)c2cc1OC`: the log2 fold change growth is -0.116.
As to `CCCCS(=O)(=O)Nc1ccc2cnn(C)c2c1`, the log2 fold change growth is 0.414.
With `Cc1ccc(C(=O)Nc2ccc(S(=O)(=O)O)c3cc(S(=O)(=O)O)cc(S(=O)(=O)O)c23)cc1NC(=O)c1cccc(NC(=O)Nc2cccc(C(=O)Nc3cc(C(=O)Nc4ccc(S(=O)(=O)O)c5cc(S(=O)(=O)O)cc(S(=O)(=O)O)c45)ccc3C)c2)c1`, the log2 fold change growth was 0.211.
Take `COc1ccc(-c2nnc3ccc(-c4cccc(C(C)C)c4)cn23)cc1OC`: the log2 fold change growth was -0.151.
Turning to `Cc1ccc2cc([C@@H]3NC(=O)c4ccccc4N3)c(Cl)nc2c1`, the log2 fold change growth is -0.0454.
Take `C[C@H](C(N)=O)N1CCCC[C@@H]1c1ccc(OCc2cccc(F)c2)cc1`: the log2 fold change growth was -0.0568.
With `COC(=O)Nc1nc2ccc(C(=O)c3ccccc3)cc2[nH]1` the figure was -6.04 (active); with `C[C@@H](C(=O)N1CCCC1)N1CCN(S(=O)(=O)c2ccc(C(C)(C)C)cc2)CC1`, 0.667.
Under `Cc1cc2nc(NC(=O)C(C)(C)C)nc(Cl)c2n1Cc1ccc(Cl)cc1` stands 0.316; under `CC(C)(C)OC(=O)N1CCC(Cn2nc(-c3cnc4ccccc4c3)c3c(N)ncnc32)CC1`, -0.248.
With `O=C(Nc1ccc(N2CCNCC2)nc1)c1oc(-c2ccccc2)nc1C(F)(F)F` the figure was -0.164; with `CNc1snc(C)c1C(=O)NCCOc1ccc(OC)cc1`, -0.0598; with `CCc1c(C)nc(-n2nc(C)cc2NC(=O)c2ccccc2SC)[nH]c1=O`, -0.0348.
Take `C[C@H]1c2cccc(O)c2C(O)=C2C(=O)[C@]3(O)C(O)=C(C(N)=O)C(=O)[C@@H](N(C)C)[C@@H]3[C@@H](O)[C@@H]21`: the log2 fold change growth is 0.805.
Consider `Cc1cc(C(=O)Nc2ccc(-c3ccccc3)cc2)no1`, for which the log2 fold change growth was -3.09 (active).
Regarding `CCN(CC)S(=O)(=O)c1ccc(C(=O)Nc2cc(C)nn2-c2nc(C)c(C)c(=O)[nH]2)cc1`, the log2 fold change growth is 0.269.
Under `COc1cccc(OCC(=O)c2ccc(Br)cc2)c1` stands -0.945; under `Cc1cccnc1NC(=O)c1cccc(OCc2c(C)noc2C)c1`, 0.0511; under `CC(C)NCC(=O)Nc1cccc(C(=O)Nc2cccc(C(F)(F)F)c2)c1`, 0.0022.
With `CN(C)c1cc(NC(=O)Nc2ccccc2)c2ccccc2n1` the figure was 0.272; with `CCN(CC)CCCN1CCN(C(=O)c2cccc(-c3noc(C(F)(F)F)n3)c2)CC1`, -0.0333; with `CC[C@H](CO)NCCN[C@H](CC)CO`, -0.0318.
